This is part of a sample that, as a whole, favours compounds with a hit. Of some 83,000 tested, about 20% had one in any assay.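 A percent growth of 40 corresponds to 60% growth inhibition; 0 means no net growth; -100 means all cells died. Active threshold: below 10.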 Values without a mark were called inactive. Calls of active or inactive are those of the source.
system: HL-60(TB) leukemia; experiment: NCI-60 one-dose screen, 48 h (100 = growth as untreated, 0 = no growth, -100 = all killed); conditions: 10 µM unless noted

Row | Structure (SMILES) | growth
1 | COc1cc(-c2cc3ncccc3c3[nH]c(=O)c4cccnc4c23)cc(OC)c1OC | -7.16% (active)
2 | Nc1c(C(=O)Nc2ccccc2)sc2nc3c(cc12)C(O)CCC3 (stereo not given) | -8.34% (active)
3 | O=C(OCc1ccc2cccc(O)c2n1)N1CCN(C(=O)c2cc3cc(F)ccc3[nH]2)CC1 | -35.8% (active)
4 | c1cc2[nH]ncc2cc1-c1nc2ccc3[nH]ncc3c2c2c1CCCC2 | -18.3% (active)
5 | O=c1oc2ccccc2cc1C1=NN=C(SCc2ccccc2)SC1 | 102%
6 | CCN(CC)CCC(=O)c1cccc2ccccc12 | 102%
7 | COC(=O)c1ccc2[nH]c(O)c(C(=Nc3ccc(N(C)C(=O)CN4CCN(C)CC4)cc3)c3ccc4c(c3)OCO4)c2c1 | -34.9% (active)
8 | COc1ccc(-c2nnc(SC/C(=N\O)c3ccccc3)o2)cc1 | 86.8%
9 | Cc1ccc(C)c2c1sc1nc3nc4sc5ccccc5n4c(=N)c3c(=O)n12 | 89%
10 | N=C1C(c2nc(-c3ccc(Br)cc3)cs2)=C(O)CN1Cc1cccnc1 | 72.4%
11 | COc1cc2c3c(n([C@@H]4CCOC4)c(=O)c2cc1OC)-c1cc2c(cc1C3=O)OCO2 | 26.3%
12 | O=C1CCc2c(sc3[nH]c(=S)n(-c4ccc(OC(F)(F)F)cc4)c(=O)c23)C1 | 39.7%
13 | O=C1Nc2ccc(Cl)cc2C12Nc1cc(Cl)ccc1S2 (stereo not given) | 42.6%
14 | CCCCCCCCCCCCCCCCCCNC(=O)[C@H]1CSC(c2cccs2)N1 (stereo not given in full) | -67.5% (active)
15 | C=CC(=O)NC(=O)Nc1ccccc1Cl | 33.4%
